Inconclusive results are not listed. Activity calls are given as the source filed them. How the source made its calls: active means hit-call score of the fitted dose curve at least 0.9, where 1 is the maximum; inconclusive means response in the unintended direction; inactive means score below 0.9.

By AC50 is commonly meant the concentration at which the activity in the assay is half-maximal.

Sequence of Cellular tumor antigen p53 (Homo sapiens) (P04637 whole entry, looked up, the tested form may be a part): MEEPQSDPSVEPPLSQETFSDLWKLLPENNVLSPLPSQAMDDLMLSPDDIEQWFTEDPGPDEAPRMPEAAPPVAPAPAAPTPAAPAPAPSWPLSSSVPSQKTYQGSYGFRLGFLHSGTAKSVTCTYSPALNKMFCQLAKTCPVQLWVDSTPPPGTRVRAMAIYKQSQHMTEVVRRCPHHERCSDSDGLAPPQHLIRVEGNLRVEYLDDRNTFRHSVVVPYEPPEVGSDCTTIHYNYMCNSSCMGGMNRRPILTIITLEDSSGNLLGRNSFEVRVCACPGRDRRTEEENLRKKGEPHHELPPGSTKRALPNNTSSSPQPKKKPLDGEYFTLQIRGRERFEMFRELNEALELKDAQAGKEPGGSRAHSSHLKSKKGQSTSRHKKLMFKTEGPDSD

For the experiment, the target named is Cellular tumor antigen p53 (Homo sapiens) (UniProt P04637). The experiment is described as follows: TOX21_p53_BLA_p4_ratio: Tox21 HCT-116 p53 Agonism Beta-lactamase Assay, Ratio, Phase 4 (AID 2283601). The text has this:
TOX21_p53_BLA_p4 is a cell-based, single-readout assay that uses HCT116, a human intestinal cell line, […] in a 1536-well plate.TOX21_p53_BLA_p4_ratio is an assay readout measuring reporter gene via receptor activity and designed using inducible reporter (beta lactamase induction) detected with GAL4 b-lactamase reporter gene. The signal is derived from the ratio of cleaved (ch2) to uncleaved (ch1)reporter gene substrate used as the measure of target activity.Data from the assay component TOX21_p53_BLA_p4_ratio was analyzed into 1 assay endpoint. This assay endpoint, TOX21_p53_BLA_p4_ratio, was analyzed in the positive analysis fitting direction relative to DMSO as the negative control and baseline of activity. Using a type of inducible reporter, gain-of-signal activity can be used to understand changes in the reporter gene as they relate to the gene TP53. Furthermore, this assay endpoint can be referred to as a primary readout, because this assay has produced multiple assay endpoints where this ratio serves a reporter gene function to understand target activity. To generalize the intended target to other relatable targets, this assay endpoint is annotated to the DNA binding intended target family, where the subfamily is tumor suppressor.
Thawing Method: Place 14 mL of pre-warmed thaw medium into a 15 mL of conical tub. Remove the vial of cells to be thawed from liquid nitrogen and thaw rapidly by placing at 37C in a water bath with gentle agitation for 1-2 minutes. Decontaminate the vial by wiping with 70% ethanol before opening in a biological safety cabinet. Transfer the vial contents drop-wise into 14 mL of thaw medium in a sterile 15-mL conical tub. Centrifuge cells at 900 rpm for 4 minutes and resuspend in thaw medium. Transfer contents to the T75 tissue culture flask containing Thaw Medium and place flask in a humidified 37C/5% CO2 incubator. Switch to growth medium at first passage.Propagation Method: Aspirate medium, rinse once in DPBS, add 0.25% Trypsin/EDTA and swirl to coat the cell evenly. Add an equal volume of Growth Medium to inactivate Trypsin after 2-3 minutes incubation at 37C. Centrifuge cells at 900 rpm for 4 minutes and resuspend in growth medium. Cell should be passage or fed at least twice a week.Assay Protocol: Harvest cells from culture in growth medium and resuspend in assay medium. 2.2 Dispense 4000 cells/5 uL/well into 1536-well black/clear bottom plates using a Multidrop dispenser. After the cells were incubated at 37C for 5 hours, 23 nL of compounds dissolved in DMSO were transferred to the assay plate by a PinTool resulting in a 217-fold dilution. Incubate the plates for 16 hours at 37C, 5% CO2. Add 1 uL of 6X LiveBLAzer FRET B/G (CCF4-AM) Substrate Mixture to each well using a BioRAPTR dispenser and incubate the plates at room temperature for 2 hours. Measure fluorescence intensity at 460 and 530 nm emission and 405 nm excitation by an Envision detector. Data is expressed as the ratio of 460nm/530nm emissions. Add 4 uL of Cell-titer Glo to each well using BioRAPTR and incubate the plates at room temperature for 2 hours. Measure fluorescence intensity by a VewLux plate reader.
`COc1ccc(-c2nc3ccc(C4=NNC(=O)CC4C)cc3[nH]2)cc1` (stereo not given): the AC50 was 15 µM (active). Turning to `CCCCCCCCCCCCCCCC(=O)O[C@@H]1CC(C)=C(/C=C/C(C)=C/C=C/C(C)=C/C=C/C=C(C)/C=C/C=C(C)/C=C/C2=C(C)C[C@@H](OC(=O)CCCCCCCCCCCCCCC)CC2(C)C)C(C)(C)C1`, the outcome was inactive. Same read-out and setting: with `CCc1ccc(CC)cc1` the entry was “inactive”. Still for that read-out and setting: in the case of `C=CCC=CC` it was “inactive”. Still for that read-out and setting: with `Cc1cccc(C)c1NC(=O)CN1CCCC1` the entry was “inactive”; with `C1=C\CC/C=C\CC/1`, “inactive”. As for `CN(C)CCCNCCCN`, the result was inactive.

As to `CCOc1cc(NC(C)=O)ccc1C(=O)OC`, the outcome was inactive. Still for that read-out and setting: with `O=C(O)[C@H]1/C(=C/CO)O[C@@H]2CC(=O)N21` the entry was “inactive”. Still for that read-out and setting: with `CCN1CCc2nc(N)oc2CC1` the entry was “inactive”; with `C=CC(=O)OCCOCCOCCOCCOC(=O)C=C`, “inactive”; with `Nc1nc2c(ncn2COCCO)c(=O)[nH]1`, “inactive”. With `Cc1ccco1`, the result was inactive.

For `Nc1ccc(C(=O)O)c(O)c1`, the outcome was inactive. For the compound `CCCOc1ccc2nc(NC(=O)OC)[nH]c2c1`, the result was inactive.

For `C=CCSSSCC=C`, the result was inactive. On the same count and under the same terms, in the case of `NC(=O)OC[C@@H]1[C@H](NC(=O)/C(=N\OCC(=O)O)c2csc(N)n2)C(=O)N1S(=O)(=O)O` it was “inactive”; in that of `CCNS(=O)(=O)c1ccc(C)cc1`, “inactive”.

With `CN1CCN(C2=Nc3ccccc3Oc3ccc(Cl)cc32)CC1`, the outcome was inactive. On to `FC(F)(F)c1ccccc1`, for which the result was inactive.

Consider `CCC=O`, for which the result was inactive. Take `CCCCCCCCCCCCOCCCN`: the outcome was inactive.

On to `CCc1ccc(Br)cc1`, for which the outcome was inactive. Turning to `O=C(c1ccc(O)cc1)c1ccc(O)cc1`, the AC50 is 75.5 µM (active). `Cc1ccccc1OCC(O)CNCCOc1ccc(C(N)=O)cc1` (stereo not given): the outcome was inactive. Same read-out and setting: in the case of `Cc1ccc(C(=O)c2ccc(CC(=O)O)n2C)cc1` it was “inactive”. Still for that read-out and setting: with `CO[C@H]1[C@@H](O)[C@H](N)[C@@H](O[C@H]2O[C@H]([C@H](C)N)CC[C@H]2N)[C@H](O)[C@@H]1N(C)C(=O)CN` the entry was “inactive”; with `Cc1cc(OI)c(C(C)C)cc1-c1cc(C(C)C)c(OI)cc1C`, “inactive”; with `CN=C(NC#N)Nc1ccc(C2=NNC(=O)CC2C)cc1` (stereo not given), “inactive”. The same measure, in the same setting: with `Cc1cccc(C(=O)O)c1[N+](=O)[O-]` the entry was “inactive”; with `OCC(O)CN1CCN(c2ccccc2)CC1` (stereo not given), “inactive”; with `CN1[C@@H]2CC[C@H]1CC(OC(=O)c1c[nH]c3ccccc13)C2` (stereo not given in full), “inactive”. In the case of `CC(=O)Nc1cccc(N)c1`, the AC50 is 79.2 µM (active). In the case of `CCC(=O)OC(OP(=O)(CCCCc1ccccc1)CC(=O)N1C[C@H](C2CCCCC2)C[C@H]1C(=O)O)C(C)C` (stereo not given in full), the outcome was inactive.

`C=CC(=O)[O-].C=CC(=O)[O-].[Zn+2]`: the outcome was inactive. `NC(=O)Nc1nc2ccccc2[nH]1`: the result was inactive. Same read-out and setting: in the case of `CCN1CCN(C(=O)N[C@@H](C(=O)N[C@@H]2C(=O)N3C(C(=O)O)=C(CSc4nnnn4C)CS[C@H]23)c2ccc(O)cc2)C(=O)C1=O` it was “inactive”; in that of `CC1(C)O[C@@H]2C[C@H]3[C@@H]4CCC5=CC(=O)CC[C@]5(C)[C@@]4(F)[C@@H](O)C[C@]3(C)[C@]2(C(=O)CCl)O1`, “inactive”; in that of `OC[C@H]1O[C@@H](OCCc2ccc(O)cc2)[C@H](O)[C@@H](O)[C@@H]1O`, “inactive”. With `NS(=O)(=O)c1ccc(Cl)c(S(N)(=O)=O)c1`, the outcome was inactive.
